In assay [1] the test system is CLZ3 (HCA2 human fibroblast dual HR-NHEJ reporter). Kind of assay: NHEJ repair efficiency (GFP+ cells) relative to control (log10 fold); higher = more non-homologous end joining. To be noted: 5 µM; doxycycline 0.5 ug/mL.
Assay [2] has the same test system. In words: HR repair efficiency (tdTomato+ cells) relative to control (log10 fold); higher = more homologous recombination. Conditions: 5 µM; doxycycline 0.5 ug/mL.
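Throughout, for HR repair efficiency (tdTomato+ cells) relative to control: compound given one day before doxycycline, which switches on I-SceI endonuclease expression to create double-strand breaks within the integrated reporter.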
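Throughout, for NHEJ repair efficiency (GFP+ cells) relative to control: compound given one day ahead of doxycycline, which switches on I-SceI endonuclease to cut the chromosomally integrated reporter and create DSBs.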

For `O=C(/C=C/c1ccc(O[C@@H]2O[C@H](CO)[C@@H](O)[C@H](O)[C@H]2O)cc1)c1ccc(O)cc1O` [Isoliquiritoside], the “NHEJ repair efficiency (log10)” value in assay [1] is -0.17. Moreover, the “HR repair efficiency (log10)” value in assay [2] is -0.232.

As for `COc1cc(C[C@H](C)[C@H](C)Cc2ccc3c(c2)OCO3)ccc1O` [Anwuligan], the “NHEJ repair efficiency (log10)” value in assay [1] was determined as 0.0149. In assay [2], the “HR repair efficiency (log10)” value worked out at 0.0747.

As to `O=C(O)[C@H]1O[C@@H](Oc2cc(O)c3c(=O)cc(-c4ccc(O)cc4)oc3c2)[C@H](O)[C@@H](O)[C@@H]1O` [Apigenin-7-O-Glucronide], the “NHEJ repair efficiency (log10)” value in assay [1] is -0.216. For the same compound, in assay [2], the “HR repair efficiency (log10)” value amounted to 0.161.

In the case of `Oc1cc(O)cc(/C=C/c2ccc(O)c(O)c2)c1` [Piceatannol], in assay [1], the “NHEJ repair efficiency (log10)” value is 0.0759. Besides, the “HR repair efficiency (log10)” value in assay [2] worked out at 0.0923.

As for `COc1cc(OC)c2ccc(=O)oc2c1` [5,7-Dimethoxycoumarin], in assay [1], the “NHEJ repair efficiency (log10)” value worked out at 0.0653. Moreover, the “HR repair efficiency (log10)” value in assay [2] was found to be 0.0758.

For the compound `O=c1oc2c(O)c(O)cc3c(=O)oc4c(O)c(O)cc1c4c23` [Ellagic Acid], in assay [1], the “NHEJ repair efficiency (log10)” value was -0.0512. Moreover, the “HR repair efficiency (log10)” value in assay [2] was -0.174.

Turning to `C=C(C(=O)O)[C@@H]1CC[C@@H](C)[C@@H]2CCC(C)=C[C@@H]21` [Artemisinic acid], in assay [1], the “NHEJ repair efficiency (log10)” value is 0.0135. For the same compound, in assay [2], the “HR repair efficiency (log10)” value was determined as 0.116.

Turning to `COc1cc(CNC(=O)CCCC/C=C/C(C)C)ccc1O` [Capsaicin], the “NHEJ repair efficiency (log10)” value in assay [1] was -0.0748. Further, the “HR repair efficiency (log10)” value in assay [2] is -0.0984.

On to `O=c1oc2c(O)c(O)cc3c(=O)oc4c(O)c(O)cc1c4c23` [Ellagic acid], for which, in assay [1], the “NHEJ repair efficiency (log10)” value worked out at 0.0142. In addition, the “HR repair efficiency (log10)” value in assay [2] is -0.0224.

`COc1ccc(-c2cc(=O)c3c(O)cc(O[C@@H]4O[C@H](CO[C@@H]5O[C@@H](C)[C@H](O)[C@@H](O)[C@H]5O)[C@@H](O)[C@H](O)[C@H]4O)cc3o2)cc1O` [Diosmin]: in assay [1], the “NHEJ repair efficiency (log10)” value is -0.157. The “HR repair efficiency (log10)” value in assay [2] is -0.0408.

In the case of `COc1c(O)cc2oc(-c3ccccc3)cc(=O)c2c1O` [Oroxylin-A], the “NHEJ repair efficiency (log10)” value in assay [1] was -0.22. The “HR repair efficiency (log10)” value in assay [2] is 0.0535.

With `O=C1/C(=C2\Nc3ccccc3C2=O)Nc2ccccc21` [Indigo], the “NHEJ repair efficiency (log10)” value in assay [1] is -0.108. In addition, the “HR repair efficiency (log10)” value in assay [2] is -0.0903.

Consider `C[C@@H]1CC[C@@]2(OC1)O[C@H]1C[C@H]3[C@@H]4CC=C5C[C@@H](O[C@@H]6O[C@H](CO)[C@@H](O)[C@H](O[C@@H]7O[C@H](CO)[C@@H](O)[C@H](O)[C@H]7O)[C@H]6O[C@@H]6O[C@@H](C)[C@H](O)[C@@H](O)[C@H]6O)CC[C@]5(C)[C@H]4CC[C@]3(C)[C@H]1[C@@H]2C` [Gracillin], for which the “NHEJ repair efficiency (log10)” value in assay [1] was -0.154. For the same compound, the “HR repair efficiency (log10)” value in assay [2] is -0.0532.

For `COc1ccc(-c2oc3cc(O)cc(O)c3c(=O)c2O)cc1` [Kaempferide], in assay [1], the “NHEJ repair efficiency (log10)” value was -0.0948. In assay [2], the “HR repair efficiency (log10)” value is -0.167.

Regarding `O=C(O)c1ccccc1O` [Salicylic acid], the “NHEJ repair efficiency (log10)” value in assay [1] worked out at 0.019. In addition, the “HR repair efficiency (log10)” value in assay [2] stood at 0.0351.

For the compound `CC[C@H](CC[C@@H](C)[C@H]1CC[C@H]2[C@@H]3CC=C4C[C@@H](O)CC[C@]4(C)[C@H]3CC[C@]12C)C(C)C` [β-Sitosterol], the “NHEJ repair efficiency (log10)” value in assay [1] was 0.038. Besides, the “HR repair efficiency (log10)” value in assay [2] was found to be 0.098.

With `COc1c2c(cc3oc(CO)cc(=O)c13)O[C@H](C(C)(C)O)C2` [Cimifugin], the “NHEJ repair efficiency (log10)” value in assay [1] came to 0.0139. In assay [2], the “HR repair efficiency (log10)” value was -0.0036.

In the case of `C=C(CCC=C(C)C)[C@H]1CC[C@]2(C)[C@@H]1[C@H](O)C[C@@H]1[C@@]3(C)CC[C@H](O)C(C)(C)[C@@H]3[C@@H](O[C@@H]3O[C@H](CO)[C@@H](O)[C@H](O)[C@H]3O)C[C@]12C` [Ginsenoside Rk3], in assay [1], the “NHEJ repair efficiency (log10)” value amounted to 0.000935. The “HR repair efficiency (log10)” value in assay [2] amounted to 0.0532.

With `CCC/C=C1\OC(=O)C2=C1CCC1C3C=C4C(=O)O/C(=C\CCC)C4(CC3)C21` (stereo unspecified) [Levistilide A], the “NHEJ repair efficiency (log10)” value in assay [1] was -0.106. For the same compound, the “HR repair efficiency (log10)” value in assay [2] was 0.0314.

In the case of `C[C@H](CCC(=O)O)[C@H]1CC[C@H]2[C@@H]3[C@H](O)C[C@@H]4C[C@H](O)CC[C@]4(C)[C@H]3CC[C@]12C` [Chenodeoxycholic Acid], in assay [1], the “NHEJ repair efficiency (log10)” value is -0.124. In addition, the “HR repair efficiency (log10)” value in assay [2] was 0.00712.

With `CC(C)=CCC[C@](C)(O[C@@H]1O[C@H](CO)[C@@H](O)[C@H](O)[C@H]1O)[C@H]1CC[C@]2(C)[C@@H]1[C@H](O)C[C@@H]1[C@@]3(C)CC[C@H](O)C(C)(C)[C@@H]3[C@@H](O[C@@H]3O[C@H](CO)[C@@H](O)[C@H](O)[C@H]3O[C@@H]3O[C@@H](C)[C@H](O)[C@@H](O)[C@H]3O)C[C@]12C` [Ginsenoside Re], the “NHEJ repair efficiency (log10)” value in assay [1] is -0.152. Further, in assay [2], the “HR repair efficiency (log10)” value was -0.0179.

For the compound `CC1(C)CC[C@]2(C(=O)O)CC[C@]3(C)C(=CC[C@@H]4[C@@]5(C)CC[C@H](O)C(C)(C)[C@@H]5CC[C@]43C)[C@@H]2C1` [Oleanolic Acid], in assay [1], the “NHEJ repair efficiency (log10)” value was 0.0316. Further, the “HR repair efficiency (log10)” value in assay [2] worked out at 0.133.

Take `C[C@@H]1O[C@@H](O[C@H]2[C@H](Oc3c(-c4ccc(O)cc4)oc4cc(O)cc(O)c4c3=O)O[C@H](CO)[C@@H](O)[C@@H]2O)[C@H](O)[C@H](O)[C@H]1O` [Kaempferol 3-O-Neohesperidoside]: the “NHEJ repair efficiency (log10)” value in assay [1] was 0.0799. Moreover, the “HR repair efficiency (log10)” value in assay [2] worked out at 0.307.

For the origin of these results see the supplement of paper PMC7380943.
